{
  "source": "PubChem BioAssay AID709",
  "about": "(SRMLSC, 2007)",
  "note": "Among all 65,000 compounds or so, about 3,600 (5.5%) were called active. This is one part of a sample in which actives are shown more often than they occur. A number with no mark means an inactive call.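 Rule for the calls: active = at 10 µM, mean starting fluorescence two-fold or more over control wells; inactive = the rest.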",
  "data": [
    {"test": "intrinsic fluorescence of library compounds, ex339/em460 – biochemical, MLSMR library, data from DPM-DC assay, artefact control, profiling panel (AID 709);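 note: signal is the first read of a kinetic run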", "conditions": "compound autofluorescence, ex339/em460 nm, NADH buffer; at 10 µM; stronger effect = higher value; 1 = no-compound wells, NADH background", "values": [
      {"smiles": "CCc1cc(=O)oc2cc(C)cc(OC(C)C(=O)O)c12", "note": "(stereo unspecified)", "fluorescence fold increase": "3.78 (active)"},
      {"smiles": "CCn1c(=O)cc(SCC(=O)NCc2ccc3c(c2)OCO3)c2ccccc21", "fluorescence fold increase": 1.2},
      {"smiles": "Cc1cccn2c(=O)c3cc(C(=O)NCc4ccccn4)n(C)c3nc12", "fluorescence fold increase": "5.03 (active)"},
      {"smiles": "CS(=O)(=O)N1CCN(C(=O)c2cc3ccccc3oc2=O)CC1", "fluorescence fold increase": 1.14},
      {"smiles": "O=c1c2[nH]c3ccc(Cl)cc3c2ncn1Cc1ccccn1", "fluorescence fold increase": 1.12},
      {"smiles": "CC(C)OCCCNc1ncnc2c1[nH]c1ccc(F)cc12", "fluorescence fold increase": "3.76 (active)"},
      {"smiles": "COc1cc(OC)c(NC(=O)c2ccc(Br)o2)cc1Cl", "fluorescence fold increase": 1.09},
      {"smiles": "Cc1cccc(-n2ncc3c(N4CCc5ccccc54)ncnc32)c1", "fluorescence fold increase": "2.26 (active)"},
      {"smiles": "CC(C)C[C@H](NC(=O)[C@@H]1O[C@H]1C(=O)O)C(=O)NCCCCN=C(N)N", "fluorescence fold increase": 1.01},
      {"smiles": "CCOC(=O)c1cc2occc2n1CC(=O)NC1CCC(C)CC1", "note": "(stereo unspecified)", "fluorescence fold increase": 1.03},
      {"smiles": "CCc1ccccc1NC(=O)c1cccs1", "fluorescence fold increase": 1.09},
      {"smiles": "Cc1ccc(C)c(S(=O)(=O)n2cnc3ccccc32)c1", "fluorescence fold increase": 1.02},
      {"smiles": "Cc1ccc(C)c(NC(=O)CSc2nnc(Cc3cccn3C)n2-c2ccc(F)cc2)c1", "fluorescence fold increase": 1.08},
      {"smiles": "Cn1c2c(c(=O)n(C)c1=O)C(c1ccc(O)cc1)Nc1ccccc1O2", "note": "(stereo unspecified)", "fluorescence fold increase": 1.08},
      {"smiles": "COc1cc(CO)c(C2(CO)CCCC2)cc1OC", "fluorescence fold increase": 1.08},
      {"smiles": "CCc1c(C)nc(N2CCN(Cc3ccccc3)CC2)[nH]c1=O", "fluorescence fold increase": 1.06},
      {"smiles": "CNC(=O)c1cc2c(ccc3ccccc32)oc1=N", "fluorescence fold increase": "2.32 (active)"},
      {"smiles": "COc1cc(NS(=O)(=O)c2ccccc2)ccc1-n1nc(C)cc1C", "fluorescence fold increase": 1.12},
      {"smiles": "CNC(=O)NCCN1CCCC1=O", "fluorescence fold increase": 1.05},
      {"smiles": "Cc1nc2nc(COc3ccccc3)[nH]n2c(=O)c1Cc1ccccc1", "fluorescence fold increase": 1.09},
      {"smiles": "CCOc1ccccc1C1C(C(=O)OC)=CN(C)C=C1C(=O)OC", "fluorescence fold increase": "4.81 (active)"},
      {"smiles": "CCCC(=O)Nc1ccc2c(c1)nc1n2CCSC1", "fluorescence fold increase": 1.21},
      {"smiles": "O=C(Nc1ccc(Oc2ccccc2)cc1)c1ccco1", "fluorescence fold increase": 1.11},
      {"smiles": "COc1ccc(OC)c(NC(=O)CSc2nc(N)c(-c3ccccc3)c(=O)[nH]2)c1", "fluorescence fold increase": 1.08},
      {"smiles": "Cc1cc(NCc2ccco2)n2c(nc3ccccc32)c1C#N", "fluorescence fold increase": "2.23 (active)"},
      {"smiles": "CS(=O)(=O)NCc1ccc(C(=O)NCc2ccccc2)cc1", "fluorescence fold increase": 1.04},
      {"smiles": "CCC(CC)c1nnc(NS(=O)(=O)Cc2ccccc2)s1", "fluorescence fold increase": 1.09},
      {"smiles": "CC(=O)N=c1ncn(CC(COC(C)=O)OC(C)=O)c2nc[nH]c12", "note": "(stereo unspecified)", "fluorescence fold increase": 1.07},
      {"smiles": "O=C(NCc1ccco1)c1cnn2c(C(F)(F)F)cc(-c3ccco3)nc12", "fluorescence fold increase": 1.6},
      {"smiles": "CCOC(=O)c1cc(NC(=O)c2cccnc2)cc(C(=O)OCC)c1", "fluorescence fold increase": 1.12},
      {"smiles": "COC(=O)c1c(-c2ccc(C)cc2)csc1N", "fluorescence fold increase": 1.09},
      {"smiles": "CCOC(=O)c1c(C)oc2ccc(OCC(=O)N(CC)CC)cc12", "fluorescence fold increase": 1.07},
      {"smiles": "CC(C)Cn1c(N)c(C(=O)NCc2cccs2)c2nc3ccccc3nc21", "fluorescence fold increase": "3.03 (active)"},
      {"smiles": "Cc1ccc(C(=O)NCCNS(=O)(=O)c2ccccc2)cc1", "fluorescence fold increase": 1.02},
      {"smiles": "COc1ccc(N(Cc2cc3cc(OC)ccc3[nH]c2=O)S(C)(=O)=O)cc1", "fluorescence fold increase": "3 (active)"},
      {"smiles": "Cc1cc(C(=O)CC#N)c(C)n1CC(F)(F)F", "fluorescence fold increase": 1.05},
      {"smiles": "Cc1cc2cc(CNC(=O)c3ccc(S(=O)(=O)N4CCOCC4)cc3)ccc2[nH]1", "fluorescence fold increase": 1.07},
      {"smiles": "COc1ccc2c(c1)CCc1c(C(=O)N3CCCC3)noc1-2", "fluorescence fold increase": 1.1},
      {"smiles": "COC(=O)Cc1csc(Nc2c(C)n(C)n(-c3ccccc3)c2=O)n1", "fluorescence fold increase": 1.09},
      {"smiles": "CCOC(=O)N1CCN(Cc2oc(CO)cc(=O)c2O)CC1", "fluorescence fold increase": 1.04},
      {"smiles": "CC(=O)c1cccc(NC(=O)c2ccncc2)c1", "fluorescence fold increase": 1.03},
      {"smiles": "CCCC(C(=O)NCc1ccco1)N(C(=O)CNS(=O)(=O)c1ccccc1)C1CCCC1", "note": "(stereo unspecified)", "fluorescence fold increase": 1},
      {"smiles": "CCOC(=O)CCc1c(C)c2ccc(OCc3nn[nH]n3)c(C)c2oc1=O", "fluorescence fold increase": "3.81 (active)"},
      {"smiles": "c1ccc(-n2ncc3c2ncn2c(CSc4nc5ccccc5s4)nnc32)cc1", "fluorescence fold increase": 1.81},
      {"smiles": "Cc1nn(-c2ccccc2)c2c1C(=O)NC(=O)C(C)(C)C2", "fluorescence fold increase": 1.03},
      {"smiles": "CC(=NCC1CCCO1)c1c(O)[nH]c(=O)[nH]c1=O", "note": "(stereo unspecified)", "fluorescence fold increase": 1.14},
      {"smiles": "Cc1ccccc1CSc1nnc(-c2ccccn2)n1N", "fluorescence fold increase": 1.08},
      {"smiles": "Cc1coc2c(O)cc3c(c12)OC1(N2CCCCC2)C(=O)NCCCC31", "note": "(stereo unspecified)", "fluorescence fold increase": 1.1},
      {"smiles": "Cc1cc(C)n(-c2nc(SCC(=O)N3CCCC3)c3c4c(sc3n2)CCCC4)n1", "fluorescence fold increase": 1.3},
      {"smiles": "Clc1ccc(Cc2nn3c(-c4ccncc4)nnc3s2)cc1", "fluorescence fold increase": 1},
      {"smiles": "COc1ccc2[nH]c3ccc(OC)cc3c2c1", "fluorescence fold increase": 1.46}
    ]}
  ]
}
